This is an account of results in the supplement of paper PMC6555819.

The test system of one assay is RARb homodimer (NR concentration 270 nM). Put plainly: PBM binding z-score (relative to random genomic background probes); higher = stronger binding; sequences stand for … in GC…GCGATTGACAGCGTAGAATGAAGG
In a few lines:
(§1)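 On custom Agilent 4×180K arrays, double-stranded probes with 34-nt variable regions carried direct-repeat seeds, single-nucleotide variants, half-site ablations or random human genomic background. Ligand-free nuclear receptor dimers were applied for 1 h, and binding was read with antibodies against each partner (one per run). Binding z-scores come from regression-normalized fluorescence, with the random background probes as reference.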
In turn, GCGACTGGGGCAAAGCAGGTTACCATGAGGTTGG registered a PBM binding z-score of 1.2.
Still for that read-out and setting: in the case of GCTAGTTGGTCACTAAAAGGTCACACACCGGTCG it was 5.51.
Still for that read-out and setting: the result for ATCTCTAGGTAACAAGTGCAGTGAAAGAGAGGAC reads 0.571; that for CCTACTGGGCCATCTGGTCATTGATATCAACGTT, 0.54; that for ATCTCTAGGTAAAAGTTCAGTGGATCCCGAGGAT, 2.32.
Still for that read-out and setting: the result for CGTCAAAGTTCAACTAAAGTAACGTAAAGCACGC reads 4.13; that for ACTAGCAGGCCAAGTTTGGGTGACTCAAACAAAG, 0.251.
Consider CCTGCTAGGTCATGGTCAGCAAATCTACAGTATG, for which the PBM binding z-score came to 2.81.
The same measure, in the same setting: the result for ACAGACAGGTGATGCAGGTAACTCAGGCTATCAT reads 0.184; that for TCTGCTAGGTCAACGATGGTTAGCTAATCTGCTA, 2.99; that for ATCAAAAGGTCGACGAGGTGAGTATACACCGTTT, 3.3.
On the same count and under the same terms, the result for GCTGCTAGGTCAACTGATGGTCAGCCAAAGCTCG reads 3.68; that for CGTCCAAGGTCAATGCCAGGTCAGTGAAAGCATT, 4.92; that for GCTTACGGGTCAAAGGTTATATCATGAATAGAAT, 3.32.
TCTAGGTGGTCACGGAGGTCACACACGACGGGTA showed a PBM binding z-score of 4.44.
The same measure, in the same setting: in the case of CGTCCAATGTCAAAGGTCAGTGAAGAGATGACGG it was 4.3.
Still for that read-out and setting: in the case of CCTTACGGGTCACTCCAGGTTATAGGATCGGAGT it was 3.21; in that of GTACCAATGTGAATAGGTCGTTGATGAGTAGGCG, 0.0633; in that of ACTAGCAGGCCAAGTATGGGTCACTCAAACAAAG, 2.24.
CGTCCAAGGTCAGAGATGTCAGTGAATGCCGAGT: the PBM binding z-score came to 3.66.
For GCGACTGCGGCATCAGCAGGTTACCATAACTTAA, the PBM binding z-score was determined as 0.0981.
The same measure, in the same setting: the result for TCTTGTAGCTCAATAGAGGTTAAGAAAGTGCGCT reads 0.952; that for CAGCCTAGGTCAGGGCCAGTACAGGAGGAACGTT, 2.81.
Take TCTGACAGGTGAAGGTAACTCAGGTACGCAGTCG: the PBM binding z-score was 0.819.
For TCTGGTAGATCAAGCAGGTTAAGAAAGCCTGAGT, the PBM binding z-score was -0.182.
On the same count and under the same terms, the result for ATACCAAGGTGATCGTGAGGTGGTTGATACTAAC reads 0.533; that for TCTCGGAGGACACGAAGATCAGAGCTTTCCAGAG, 0.193; that for TTACCAAGGTGAAAGGTCGTTGATGCACGCCTTG, 2.52.
Consider CAAACTAGGTCCCCGGAAGGTCAAAGTCCGCATG, for which the PBM binding z-score is 4.26.
In the case of CCTACTGGGACACGAAAGGTCATTGATTCAGTGA, the PBM binding z-score was 4.97.
Turning to ATACCAAGGTAATCGTGAGGTCGTTGATACTAAC, the PBM binding z-score turned out to be 1.44.
Still for that read-out and setting: in the case of CAAACTAGGTCACCGGAAGGTCAAAGTGCGCATG it was 5.82; in that of TGTTGTAGATCAACAGGAGGTTAAGAAAGATCGA, 0.36; in that of TCGAGTAGGTTAGAGGCATTCAGAATGGCGTCGA, -0.851.
For CAGACAGGGTCAGCTAGGCCAGAGTAGGGACGGC, the PBM binding z-score was found to be 3.06.
In turn, GCGACTGGGGCATCAGCGGGTTACCATAACTTAA gave a PBM binding z-score of 0.625.
The same measure, in the same setting: the result for CCTACTGGGCCAGGGTCATTGATCAGTCAAAGCA reads 2.52.
The sequence ATATGTAGGTTAGGTGGGGTCATTCAGACTAGGC displayed a PBM binding z-score of 3.74.
As for GCAGACAGGTGACACGCAGGTAACTCAGGGTGGC, the PBM binding z-score was found to be 0.28.
On the same count and under the same terms, in the case of CCTACTGGGCCAAGAAGGTCATTGATGCCGATAA it was 3.17.

Another assay has as its system RARg:RXRa (NR concentration 270 nM, RXRa partner concentration 90 nM). The description is as above. Put shortly: as §1
GCGACTGGGGCAAAGCAGGTTACCATGAGGTTGG: the PBM binding z-score was 0.634.
Same read-out and setting: in the case of GCTAGTTGGTCACTAAAAGGTCACACACCGGTCG it was 5.78.
Sequence ATCTCTAGGTAACAAGTGCAGTGAAAGAGAGGAC came in with a PBM binding z-score of 0.393.
Same read-out and setting: in the case of CCTACTGGGCCATCTGGTCATTGATATCAACGTT it was 0.0182; in that of ATCTCTAGGTAAAAGTTCAGTGGATCCCGAGGAT, 2.02; in that of CGTCAAAGTTCAACTAAAGTAACGTAAAGCACGC, 5.9.
The same measure, in the same setting: in the case of ACTAGCAGGCCAAGTTTGGGTGACTCAAACAAAG it was 0.0882; in that of CCTGCTAGGTCATGGTCAGCAAATCTACAGTATG, 4.02; in that of ACAGACAGGTGATGCAGGTAACTCAGGCTATCAT, 0.124.
Still for that read-out and setting: in the case of TCTGCTAGGTCAACGATGGTTAGCTAATCTGCTA it was 3.97.
ATCAAAAGGTCGACGAGGTGAGTATACACCGTTT had a PBM binding z-score of 4.4.
Still for that read-out and setting: in the case of GCTGCTAGGTCAACTGATGGTCAGCCAAAGCTCG it was 5.01; in that of CGTCCAAGGTCAATGCCAGGTCAGTGAAAGCATT, 7.69.
On the same count and under the same terms, the result for GCTTACGGGTCAAAGGTTATATCATGAATAGAAT reads 6.74; that for TCTAGGTGGTCACGGAGGTCACACACGACGGGTA, 5.09.
The sequence CGTCCAATGTCAAAGGTCAGTGAAGAGATGACGG gave a PBM binding z-score of 5.61.
Still for that read-out and setting: the result for CCTTACGGGTCACTCCAGGTTATAGGATCGGAGT reads 4.55.
Same read-out and setting: the result for GTACCAATGTGAATAGGTCGTTGATGAGTAGGCG reads 0.177.
Same read-out and setting: in the case of ACTAGCAGGCCAAGTATGGGTCACTCAAACAAAG it was 2.53; in that of CGTCCAAGGTCAGAGATGTCAGTGAATGCCGAGT, 4.35.
In the case of GCGACTGCGGCATCAGCAGGTTACCATAACTTAA, the PBM binding z-score was -0.378.
On the same count and under the same terms, the result for TCTTGTAGCTCAATAGAGGTTAAGAAAGTGCGCT reads 0.354; that for CAGCCTAGGTCAGGGCCAGTACAGGAGGAACGTT, 3.02.
Same read-out and setting: the result for TCTGACAGGTGAAGGTAACTCAGGTACGCAGTCG reads 0.644; that for TCTGGTAGATCAAGCAGGTTAAGAAAGCCTGAGT, -0.3.
On the same count and under the same terms, in the case of ATACCAAGGTGATCGTGAGGTGGTTGATACTAAC it was 0.588; in that of TCTCGGAGGACACGAAGATCAGAGCTTTCCAGAG, 0.499.
TTACCAAGGTGAAAGGTCGTTGATGCACGCCTTG returned a PBM binding z-score of 4.17.
On the same count and under the same terms, the result for CAAACTAGGTCCCCGGAAGGTCAAAGTCCGCATG reads 4.15; that for CCTACTGGGACACGAAAGGTCATTGATTCAGTGA, 4.63.
Same read-out and setting: in the case of ATACCAAGGTAATCGTGAGGTCGTTGATACTAAC it was 1.55; in that of CAAACTAGGTCACCGGAAGGTCAAAGTGCGCATG, 8.58.
Same read-out and setting: in the case of TGTTGTAGATCAACAGGAGGTTAAGAAAGATCGA it was 1.06; in that of TCGAGTAGGTTAGAGGCATTCAGAATGGCGTCGA, -0.25; in that of CAGACAGGGTCAGCTAGGCCAGAGTAGGGACGGC, 4.3.
Consider GCGACTGGGGCATCAGCGGGTTACCATAACTTAA, for which the PBM binding z-score was 0.738.
The sequence CCTACTGGGCCAGGGTCATTGATCAGTCAAAGCA came in with a PBM binding z-score of 3.5.
The same measure, in the same setting: in the case of ATATGTAGGTTAGGTGGGGTCATTCAGACTAGGC it was 4.1; in that of GCAGACAGGTGACACGCAGGTAACTCAGGGTGGC, 0.798; in that of CCTACTGGGCCAAGAAGGTCATTGATGCCGATAA, 2.94.
